In PubChem BioAssay AID1159580 (chemical genetic matrix, 2015):
Values joined by “and” are separate entries in the source; they are usually repeats but may differ in a detail not shown here. Equal values may be shown once. The campaign covered roughly 5,500 compounds. About 2,000 (36%) were called active. Inconclusive results (about 18%) are left out. No stated cut-off is given here; in the data, active means normalized growth mostly below about 0.91 (no sharp cut-off); inconclusive means no clear call, values can overlap the other calls; inactive means mostly above about 0.92. This is one part of the list.

Assay: chemical genetic growth profiling, strain panel (AID 1159580);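 further: tested at 20 µM; growth read once vehicle control cultures reached saturation at 30 °C; 1 = growth at the plate median or of vehicle wells; lower values mean less growth of the strain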
Conditions: S. cerevisiae deletion strains, growth OD

Measured: normalized growth

CCC(C(=O)O)c1ccccc1 (configuration not stated)
inactive: locus YAL013W, strain DEP1, active compounds read low 1.01 | locus YAL021C, strain ccr4, active compounds read low 0.973 | locus YAL026C, strain drs2, active compounds read low 0.992 | locus YAL030W, strain snc1, active compounds read low 0.989 | locus YBL061C, strain skt5, active compounds read low 0.999 | locus YBR009C, strain hhf1, active compounds read low 0.991 | locus YBR021W, strain FUR4, active compounds read low 1.01 | locus YBR023C, strain chs3, active compounds read low 0.993 | locus YBR171W, strain sec66, active compounds read low 0.987 | locus YBR229C, strain ROT2, active compounds read low 0.997 | locus YBR231C, strain swc5, active compounds read low 1.01 | locus YBR279W, strain paf1, active compounds read low 1 | locus YCL011C, strain gbp2, active compounds read low 0.979 | locus YCL016C, strain dcc1, active compounds read low 0.982 | locus YCL029C, strain bik1, active compounds read low 1.01 | locus YCL061C, strain MRC1, active compounds read low 0.982 | locus YCL069W, strain vba3, active compounds read low 0.993 | locus YCR088W, strain abp1, active compounds read low 0.988 | locus YDL005C, strain med2, active compounds read low 0.98 | locus YDL035C, strain GPR1, active compounds read low 1.03 | locus YDL040C, strain nat1, active compounds read low 0.988 | locus YDL074C, strain BRE1, active compounds read low 1.02 | locus YDL101C, strain DUN1, active compounds read low 1 | locus YDL134C, strain PPH21, active compounds read low 1 | locus YDL185W, strain tfp1, active compounds read low 0.984 | locus YDL192W, strain arf1, active compounds read low 1 | locus YDR001C, strain nth1, active compounds read low 0.987 | locus YDR069C, strain doa4, active compounds read low 0.999 | locus YDR101C, strain arx1, active compounds read low 0.998 | locus YDR137W, strain rgp1, active compounds read low 0.97 | locus YDR150W, strain NUM1, active compounds read low 1.01 | locus YDR159W, strain sac3, active compounds read low 0.964 | locus YDR162C, strain NBP2, active compounds read low 1.01 | locus YDR195W, strain ref2 0.98 | locus YDR297W, strain sur2, active compounds read low 0.983 | locus YDR318W, strain mcm21, active compounds read low 0.994 | locus YDR334W, strain swr1, active compounds read low 0.975 | locus YDR335W, strain msn5, active compounds read low 1.02 | locus YDR388W, active compounds read low 0.996 | locus YDR392W, strain spt3, active compounds read low 0.991 | locus YDR502C, strain sam2, active compounds read low 1 | locus YEL003W, strain gim4, active compounds read low 0.997 | locus YEL037C, strain rad23, active compounds read low 0.989 | locus YEL061C, strain CIN8 (second series), active compounds read low 0.998 | locus YEL061C, strain CIN8, active compounds read low 1.01 | locus YER015W, strain faa2, active compounds read low 0.992 | locus YER016W, strain bim1, active compounds read low 0.976 | locus YER110C, active compounds read low 1 | locus YER111C, strain swi4, active compounds read low 0.979 | locus YER155C, strain BEM2 (second series), active compounds read low 0.975 | locus YER155C, strain BEM2, active compounds read low 1.01 | locus YER167W, strain BCK2, active compounds read low 1 | locus YFR010W, strain ubp6, active compounds read low 0.995 | locus YGL078C, strain dbp3, active compounds read low 0.979 | locus YGL086W, strain mad1, active compounds read low 0.998 | locus YGL167C, strain pmr1, active compounds read low 1 | locus YGL173C, strain kem1, active compounds read low 0.997 | locus YGL227W, strain vid30, active compounds read low 0.978 | locus YGL240W, strain doc1, active compounds read low 1.02 | locus YGL248W, strain PDE1, active compounds read low 1 | locus YGL253W, strain hxk2, active compounds read low 0.99 | locus YGR078C, strain PAC10, active compounds read low 1.02 | locus YGR135W, strain pre9, active compounds read low 1.03 | locus YGR229C, strain SMI1, active compounds read low 1.01 | locus YGR252W, strain gcn5, active compounds read low 0.976 | locus YHR013C, strain ard1, active compounds read low 0.963 | locus YHR027C, strain rpn1, active compounds read low 1 | locus YHR030C, strain SLT2, active compounds read low 1 and 0.961 | locus YHR079C, strain IRE1 (second series), active compounds read low 1 | locus YHR079C, strain IRE1, active compounds read low 0.959 | locus YHR094C, strain hxt1, active compounds read low 0.997 | locus YHR129C, strain ARP1, active compounds read low 0.995 | locus YHR142W, strain chs7, active compounds read low 1.02 | locus YHR200W, strain rpn10, active compounds read low 1 | locus YIL066C, strain RNR3, active compounds read low 1.01 | locus YIL073C, strain SPO22, active compounds read low 1.03 | locus YIL125W, strain kgd1, active compounds read low 0.971 | locus YIR030C, strain dcg1, active compounds read low 1.01 | locus YJL092W, strain hpr5, active compounds read low 0.979 | locus YJL095W, strain BCK1 (second series), active compounds read low 0.985 | locus YJL095W, strain BCK1, active compounds read low 1.02 and 0.968 | locus YJL115W, strain asf1, active compounds read low 0.984 | locus YJL129C, strain trk1, active compounds read low 0.983 | locus YJL134W, strain LCB3, active compounds read low 1.01 | locus YJL154C, strain vps35, active compounds read low 0.988 | locus YJL164C, strain tpk1, active compounds read low 0.98 | locus YJL166W, strain qcr8, active compounds read low 0.995 | locus YJL168C, strain set2, active compounds read low 0.995 | locus YJL187C, strain SWE1 (second series), active compounds read low 1 | locus YJL187C, strain SWE1, active compounds read low 0.971 | locus YJR043C, strain POL32, active compounds read low 1.03 | locus YJR066W, strain TOR1, active compounds read low 0.887
